Shown are actives, neighbours in structure and some others; about 1.8% of the full set was active somewhere.
UBC13 inh – human UBC13 polyubiquitination inhibition; inhibition, % at 20 µM; 0.47% of 330,000 active; UBC13 polyubiquitin chain formation, TR-FRET; AID 485273; P61088; in the data active means inhibition above about 45%, passing the limit was not always enough
UHRF1 MBD2 ctr – blocks human UHRF1 binding to methylated DNA; UHRF1 binding to methylated oligo, TR-FRET; inhibition, % at 4.4 µM; 0.75% of 370,000 active; in the data active means inhibition above about 21%;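 further: UHRF1 SRA domain binding a hemimethylated CpG hairpin DNA probe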
Target sequence (Q96T88 whole entry, looked up, the tested form may be a part): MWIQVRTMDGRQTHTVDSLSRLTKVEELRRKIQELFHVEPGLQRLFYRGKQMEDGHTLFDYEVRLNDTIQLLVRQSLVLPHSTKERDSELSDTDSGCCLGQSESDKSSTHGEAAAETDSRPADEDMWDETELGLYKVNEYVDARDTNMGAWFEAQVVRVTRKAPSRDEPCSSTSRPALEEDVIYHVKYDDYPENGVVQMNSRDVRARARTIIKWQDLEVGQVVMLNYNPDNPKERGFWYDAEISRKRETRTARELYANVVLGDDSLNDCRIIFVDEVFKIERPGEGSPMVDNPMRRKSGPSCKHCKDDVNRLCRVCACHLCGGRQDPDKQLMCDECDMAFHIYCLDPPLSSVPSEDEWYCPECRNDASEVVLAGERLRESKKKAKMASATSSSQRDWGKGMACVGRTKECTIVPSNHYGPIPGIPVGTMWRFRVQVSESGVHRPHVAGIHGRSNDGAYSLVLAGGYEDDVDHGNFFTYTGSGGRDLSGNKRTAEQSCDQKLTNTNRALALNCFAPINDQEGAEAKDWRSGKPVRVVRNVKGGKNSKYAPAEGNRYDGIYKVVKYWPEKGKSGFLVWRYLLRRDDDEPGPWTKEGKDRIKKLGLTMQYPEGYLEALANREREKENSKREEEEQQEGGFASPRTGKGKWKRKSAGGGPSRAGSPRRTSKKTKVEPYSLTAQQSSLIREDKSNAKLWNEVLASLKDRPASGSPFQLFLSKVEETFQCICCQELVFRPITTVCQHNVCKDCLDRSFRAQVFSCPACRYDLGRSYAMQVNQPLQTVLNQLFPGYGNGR
MBD2 inh – blocks human MBD2 binding to methylated DNA. Q9UBB5. TR-FRET, MBD2 binding to methylated oligonucleotide. inhibition, % at 4.4 µM. 0.31% of 370,000 active. AID 686964; in the data active means inhibition above about 13%
Neddyl block – inhibitors of human cullin neddylation; P61081+Q13564; 0.58% of 360,000 active; AID 651699; TR-FRET cullin neddylation, biochemical; calls only at 25 µM; in the data active means inhibition above about 36%
Hits are given with their value; i = inactive; nt = no result shown; + = active, no number.

SMILES	UBC13 inh	UHRF1 MBD2 ctr	MBD2 inh	Neddyl block
Cc1ccc(C(=O)NC(C)c2ccc(S(N)(=O)=O)cc2)s1 (centres undefined)	i	i	i	i
Cn1nc(C(F)(F)F)c(C#N)c1N1CCN(c2ccccn2)CC1	i	22.9	i	i
C/C(=N\Nc1ccc(Cl)c(C(=O)O)c1)c1cccs1	i	i	i	i
Cc1cccnc1NC(=O)c1ccc2c(c1)OCO2	i	i	i	i
COc1ccc(CNC(=O)C[C@H]2C[C@H](C(=O)N3CCCCC3)[C@@]3(C)c4[nH]c5ccc(Cl)cc5c4CCN3C2=O)cc1OC	nt	21	i	i
Cc1ccc(N2C(=O)c3ccccc3C2Nc2ccc(S(=O)(=O)N3CCCCC3)cc2)nc1 (centres undefined)	i	77.3	i	i
CC(C)(C)c1csc(NC(=O)Cc2ccc(S(=O)(=O)N3CCOCC3)s2)n1	i	76	i	i
NC(=O)c1ccsc1N	i	nt	nt	nt
CC(C)C(NC(=O)C1CCCCC1)C(=O)NCCc1ccccc1 (centres undefined)	i	20.7	i	i
O=C(NC1CCCC1)c1n[nH]c2ccccc12	i	45	i	i
Cn1nc(CC(=O)Nc2ncc(Br)s2)c2ccccc2c1=O	i	21.6	i	i
CC(=O)Nc1ccc(OCC(O)CN2CCN(S(=O)(=O)c3ccc(NC(C)=O)cc3)CC2)cc1 (centres undefined)	i	i	i	i
Cc1nnc2n(-c3ccccc3)c(=O)c3c4c(sc3n12)CCCC4	i	i	i	i
CC1CN(S(=O)(=O)c2cccc(C(=O)NCCCn3ccnc3)c2)CC(C)O1 (centres undefined)	i	i	i	i
COc1cc(C=O)ccc1OCc1cn(CC(=O)c2ccc(O)cc2)nn1	nt	i	i	i
CCOC(=O)C1CCN(C(=O)C(C)Sc2ccc(Cl)cc2)CC1 (centres undefined)	i	23.4	i	i
O=C1N/C(=C/c2ccc(Br)s2)C(=O)N1c1ccccc1	i	i	i	i
C#CC[N+]1(CC#Cc2ccccc2)CCCCC1	i	38.2	i	i
CC(C)N(CC#CCC(O)(c1ccccc1)c1ccccc1)CCO	i	26	i	i
O=S(=O)(c1ccccc1)N1CCSC1c1ccco1 (centres undefined)	nt	i	i	i
COCCCNC(=S)N/N=C/c1cccc(OC)c1O	i	i	i	+
CCC/C(=N\NC(=O)c1cccc(C)c1)c1ccccc1	i	33.0	i	i
COc1ccccc1COC(=O)c1ccc(S(=O)(=O)N2CCOCC2)cc1	i	i	i	i
CC(=O)c1c(C)[nH]c(C(=O)COC(=O)c2ccc3c(=O)n4c(nc3c2)CCC4)c1C	i	i	i	i
COc1cccc(NC(=O)CCCOc2cc(=O)n(C)c3ccccc23)c1	i	i	i	i
SMILES	UBC13 inh	UHRF1 MBD2 ctr	MBD2 inh	Neddyl block
C=CCN1CC(c2nc3ccccc3n2CCOc2ccccc2)CC1=O (centres undefined)	i	i	i	i
COCCCNC(=S)N/N=C/c1ccc(O)cc1O	i	i	i	i
CCCCc1cc(=O)oc2cc(C)c(CN3CCCC3)c(O)c12	i	i	i	i
O=C(Nc1ccc(S(=O)(=O)NCC2CCCO2)cc1)c1ccc(Cl)cc1[N+](=O)[O-] (centres undefined)	i	i	i	i
C/C(=N\NC(=O)c1cc2ccccc2cc1O)c1ccc(C)o1	i	i	i	+
CCOC(=O)CN1C(=O)S/C(=C\c2ccc(-c3ccc(C(=O)O)c(Cl)c3)o2)C1=O	i	i	i	i
Nc1sccc1C(=O)c1ccc(Cl)cc1	nt	30	i	i
O=C(CC1C(=O)NCCN1C/C=C/c1ccccc1)NCCc1cnccn1 (centres undefined)	i	i	i	i
COc1cc(/C=N/NC(=O)c2ccc(CN3C(=O)c4cccc5cccc3c45)cc2)cc(OC)c1O	i	i	i	+
C=CCOC(=O)C1=C[C@H](c2csc3ccccc23)C[C@H](OCCCCO)O1	i	i	i	i
O=C(c1ccco1)N(c1ccccn1)c1ccccn1	i	i	i	i
O=S(=O)(c1ccc(Br)cc1)n1c(Cc2ccccc2)nc2ccccc21	i	i	i	i
C=CCN1[C@@H](Cc2ccccc2)COc2cc(F)ccc2S1(=O)=O	nt	i	i	nt
O=C(O)c1ccc(N/N=C/c2cn(Cc3ccccc3F)c3ccccc23)cc1	i	i	i	+
Cc1ccc(NC(=S)NCC2CCN(C(C)c3ccccc3)C2)cc1C (centres undefined)	i	23.1	i	i
Nc1ccc(C(=O)N/N=C/c2c[nH]c3ccccc23)cc1	i	i	i	i
C=CCOc1ccc2c(CC)cc(=O)oc2c1C	i	i	i	+
NC(=O)N/N=C/c1ccc(N2CCOCC2)s1	i	i	i	i
CC(C)c1cc(=O)n2[nH]c(SCc3ccccc3Cl)nc2n1	i	i	i	i
CC1=C(C(=O)N(C)C)CC(CC(=O)NC(c2ccccc2)c2ccccc2)C(=O)N1Cc1ccccc1 (centres undefined)	nt	i	i	i
Nc1ccc(C(=O)OCC(=O)Nc2cc([N+](=O)[O-])ccc2F)cc1	i	42	i	i
COC(=O)C1=C(C)NC(=S)NC1c1ccc(-c2cccc(Cl)c2)o1 (centres undefined)	i	i	i	i
Cc1ccc(C(=O)NCC(=O)N(C)CC(=O)Nc2c(Cl)cccc2Cl)s1	i	22.9	i	i
CC1(C(=O)NS(=O)(=O)C2CC2)CCN(C(=O)c2ccc3c(c2)OCO3)C1 (centres undefined)	nt	i	i	i
C=CCNC(=O)c1ccc(CN(c2ccc(OCC)cc2)S(=O)(=O)c2ccc(C)cc2)cc1	i	i	i	i
SMILES	UBC13 inh	UHRF1 MBD2 ctr	MBD2 inh	Neddyl block
CCn1nc(C)c(/C=N/NC(=O)c2ccc3c(c2)c(C)c(C)n3Cc2ccccc2)c1C	i	i	i	+
NC(=S)N=Nc1c(O)[nH]c2c(Cl)cc(Cl)cc12	nt	i	i	i
Cc1cccnc1NC(=O)/C=C/c1ccc2c(c1)OCO2	i	23.4	i	i
CC(=O)Nc1ccc(S(=O)(=O)Nc2cccc(-c3nc4cc(C)ccc4o3)c2)cc1	i	21.5	i	nt
[S-]C(=Nc1ccc(Cl)cc1)N[n+]1ccccc1	i	58.0	i	i
COc1ccc(NC2=C(C(C)=O)C(c3ccccc3)C(C(C)=O)C(C)(O)C2)cc1 (centres undefined)	i	61.3	i	i
CC(=O)NS(=O)(=O)c1ccc(NC(=O)/C=C/c2ccco2)cc1	i	28.5	i	i
N#Cc1c(SCC(=O)Nc2cccc(F)c2)sc2c(O)cc(=O)[nH]c12	i	30	i	i
Cc1ccc(NC(=O)CN2C(=O)N/C(=C/c3cccn3-c3ccc(C(=O)O)cc3)C2=O)cc1	nt	101.9	71.7	i
COc1ccc(Cc2nnc(NC(C)=O)s2)cc1	i	i	i	i
CC(=O)c1ccc(OCC(O)CN2CCc3ccccc3C2)cc1 (centres undefined)	i	i	i	i
COc1ccc2nc(NC(=O)c3ccco3)sc2c1	i	i	i	+
CC(=O)Nc1ccc2oc(-c3ccccc3)nc2c1	i	23.3	i	nt

Assay outcomes as filed in PubChem BioAssay.
